Experimental findings from PubChem BioAssay (NCATS) are described below.

Inconclusive results are not listed. Entries that show only a call come without a potency. Calls of active or inactive are those of the source. Unless noted, calls follow the shape of the dose curve; as a rule, active = well fitted inhibition curve with a large enough effect; inconclusive = small, poorly fitted or top-dose-only effect; inactive = no such curve, though single readings can be large or run the other way.

Test [1] in a line: Primary qHTS for small molecule stabilizers of the endoplasmic reticulum resident proteome: Secreted ER Calcium Modulated Protein (SERCaMP) assay (AID 1508630). Summed up: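 The SH-SY5Y reporter protocol was run at 3 concentrations up to 38.3 uM (primary) or 11 concentrations (follow-up): 16 h compound, 100 nM thapsigargin for 4 h, then extracellular luciferase luminescence.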
In general terms: qHTS replaces the single test concentration by a dilution series.

For another test, the target named is Papain (Carica papaya) (UniProt P00784). The test is described as follows: Primary qHTS assay for inhibitors of the protease papain (AID 1645873).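 Also: papain turnover of Z-FR-AMC read as the AMC fluorescence gain over 10 min.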 Also: potency is read from the fitted curve at half-maximal effect.
Papain (Carica papaya), sequence (P00784 whole entry, looked up): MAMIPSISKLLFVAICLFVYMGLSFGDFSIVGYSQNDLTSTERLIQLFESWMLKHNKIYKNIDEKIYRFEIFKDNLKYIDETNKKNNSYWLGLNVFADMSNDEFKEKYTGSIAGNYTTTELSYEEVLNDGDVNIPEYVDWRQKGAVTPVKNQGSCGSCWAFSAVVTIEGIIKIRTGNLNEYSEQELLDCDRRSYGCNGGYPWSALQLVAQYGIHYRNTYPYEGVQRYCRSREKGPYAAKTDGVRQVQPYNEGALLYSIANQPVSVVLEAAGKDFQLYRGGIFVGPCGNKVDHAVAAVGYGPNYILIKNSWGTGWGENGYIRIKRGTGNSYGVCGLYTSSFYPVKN
Test [2] deals with Catechol O-methyltransferase (Homo sapiens) (UniProt P21964). The test can be described thus: Confirmatory Screen for Target Class Profiling of Small Molecule Inhibitors of Methyltransferases (AID 1745852; calls by dose curve; also: potency is read from the fitted curve at half-maximal effect). The note with it: MTase-Glo luminescence, SAH detection, recombinant enzyme; measured here: COMT max response; stronger effect = lower value.
Catechol O-methyltransferase (Homo sapiens), sequence (P21964 whole entry, looked up): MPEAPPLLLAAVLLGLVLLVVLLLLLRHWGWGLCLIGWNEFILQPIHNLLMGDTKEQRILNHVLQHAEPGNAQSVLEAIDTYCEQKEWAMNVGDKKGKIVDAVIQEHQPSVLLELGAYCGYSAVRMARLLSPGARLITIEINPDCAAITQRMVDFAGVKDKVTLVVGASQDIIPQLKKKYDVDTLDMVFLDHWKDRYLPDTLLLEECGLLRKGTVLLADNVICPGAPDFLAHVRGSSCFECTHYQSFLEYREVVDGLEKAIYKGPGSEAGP
The target in test [3] is Guanidinoacetate N-methyltransferase (Homo sapiens) (UniProt Q14353). The description is as above. The note with it: MTase-Glo luminescence, SAH detection, recombinant enzyme; activity change, negative = inhibition: at 57.3 µM (top of the series) unless noted.
The target in test [4] is N-terminal Xaa-Pro-Lys N-methyltransferase 1 (Homo sapiens) (UniProt Q9BV86). The test is described as follows: Confirmatory qHTS for Inhibitors of N-terminal methyltransferase 1 (NTMT1): MTaseGlo Assay (AID 1645874). Also: nearly all actives have a fitted effect of over 65% in size. Also: potency is read from the fitted curve at half-maximal effect.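 As to activity change, negative = inhibition: luminescence from SAH made as NTMT1 methylates SPKRIA peptide using SAM.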 Summed up:
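Inhibition was derived from luminescence after SAH-to-ATP conversion, scaled between no-enzyme and DMSO wells, then fitted by 4-parameter Hill. Conditions: 125 nM NTMT1, 100 uM SAM, 1 uM SPKRIA, 30 min RT.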

N-terminal Xaa-Pro-Lys N-methyltransferase 1 (Homo sapiens), sequence (Q9BV86 whole entry, looked up): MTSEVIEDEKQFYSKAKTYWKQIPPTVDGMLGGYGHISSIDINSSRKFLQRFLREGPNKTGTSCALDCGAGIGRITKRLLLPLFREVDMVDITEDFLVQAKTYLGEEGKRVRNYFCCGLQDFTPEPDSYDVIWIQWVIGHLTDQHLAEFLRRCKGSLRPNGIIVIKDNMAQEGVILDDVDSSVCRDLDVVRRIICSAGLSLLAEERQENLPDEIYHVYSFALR

Turning to `NNC(=O)c1ccc(O)cc1`, in test [1], the outcome is “inactive”. In addition, in the test with Papain (Carica papaya), the Potency result is “inactive”.
Consider `N[C@@]1(C(=O)O)CC[C@@H](C(=O)O)C1`, for which the outcome in test [1] is “inactive”. The Potency entry with Papain (Carica papaya) was “inactive”.
As to `COc1ccc2[nH]cc(CCN)c2c1`, the outcome in test [1] is “inactive”. Also, the Potency entry with Papain (Carica papaya) was “inactive”.
Regarding `OCc1cnc[nH]1`, the outcome in test [1] was “inactive”. Besides, the Potency result with Papain (Carica papaya) is “inactive”.
On to `CC1(C(=O)O)C2CCC(O2)C1(C)C(=O)O` (centres undefined), for which, in test [1], the outcome is “inactive”. Besides, the Potency result with Papain (Carica papaya) was “inactive”.
`O=C1C=CC(=O)C=C1`: the outcome in test [1] was “inactive”. Besides, the Potency entry with Papain (Carica papaya) is “inactive”.
Consider `Cc1o[nH]c(=O)c1CC(N)C(=O)O` (centres undefined), for which, in test [1], the outcome is “inactive”. The Potency entry with Papain (Carica papaya) was “inactive”.
Regarding `NC(N)=NOCC[C@H](N)C(=O)O`, in test [1], the outcome was “inactive”. Besides, the Potency entry with Papain (Carica papaya) was “inactive”.
With `Cc1[nH]c2ccc(O)cc2c1CCN`, the outcome in test [1] is “inactive”. In the test with Papain (Carica papaya), the Potency result was “inactive”.
With `CCN1C[C@@]2(COC)C3[C@@H](OC)C4[C@@H]1C3([C@@H]1C[C@]3(O)[C@H](OC(=O)c5ccccc5)[C@@H]1[C@]4(OC(C)=O)[C@@H](O)[C@@H]3OC)[C@H](OC)C[C@H]2O`, in test [1], the outcome is “inactive”. Also, in the test with Papain (Carica papaya), the Potency entry is “inactive”.
With `C[C@H](N)Cc1cccc(C(F)(F)F)c1`, the outcome in test [1] was “inactive”. The Potency entry with Papain (Carica papaya) was “inactive”.
With `CCNC(=O)[C@H]1O[C@@H](n2cnc3c(N)ncnc32)[C@H](O)[C@@H]1O`, in test [1], the outcome was “inactive”. Besides, the Potency entry with Papain (Carica papaya) was “inactive”.
As for `CC(N)[C@H](O)c1ccc(O)c(O)c1` (some centres undefined), in test [1], the outcome is “inactive”. In addition, the Potency entry in the test with Papain (Carica papaya) was “inactive”.
Take `COc1ccc2c(c1O)-c1cccc3c1[C@@H](C2)N(C)CC3`: in test [1], the outcome was “inactive”. Besides, the Potency result in the test with Papain (Carica papaya) is “inactive”.
In the case of `Clc1cc(I)cc(Cl)c1NC1=NCCN1`, the outcome in test [1] is “inactive”. The Potency entry in the test with Papain (Carica papaya) is “inactive”.
For `O=c1ccc2[nH]cc(C3=CCNCC3)c2[nH]1`, in test [1], the outcome is “inactive”. In addition, the Potency with Papain (Carica papaya) was 25.1 µM (active).
For `CC(Cc1ccc(OCC(=O)O)cc1)NCC(O)c1cccc(Cl)c1` (centres undefined) the same measures were “inactive” and “inactive”.
Turning to `CCCn1c(=O)c2[nH]c(C3CCCC3)nc2n(CCCOC(=O)c2ccc(S(=O)(=O)F)cc2)c1=O`, in test [1], the outcome is “inactive”. In addition, the Potency result with Papain (Carica papaya) was “inactive”.
Take `NCCCP(=O)(O)O`: in test [1], the outcome was “inactive”. Besides, in the test with Papain (Carica papaya), the Potency entry was “inactive”.
Consider `CN1CC[C@@]2(C)c3cc(O)ccc3N(C)C12` (some centres undefined), for which, in test [1], the outcome is “inactive”. Besides, the Potency result with Papain (Carica papaya) was “inactive”. Moreover, the activity in test [2] was -27.2%. Also, the Potency in test [3] is 24.3 µM (active).
Consider `CCCN(CCC)[C@H]1CCc2c(F)ccc(O)c2C1`, for which the outcome in test [1] is “inactive”. Besides, the Potency result in the test with Papain (Carica papaya) was “inactive”.
As for `CCCCCCCCCCCCCC(=O)O[C@@H]1[C@@H](C)[C@@]2(O)[C@@H](C=C(CO)C[C@@]3(O)C(=O)C(C)=C[C@@H]23)C2C(C)(C)[C@@]21OC(C)=O` (some centres undefined), the outcome in test [1] was “inactive”. The Potency result in the test with Papain (Carica papaya) was “inactive”.
As to `CC(C)(C)c1cc(C=C(C#N)C#N)cc(C(C)(C)C)c1O`, in test [1], the outcome is “inactive”. Also, the Potency result in the test with Papain (Carica papaya) was “inactive”. Further, the Potency in test [4] is 38.8 µM (active). Further, the activity in test [2] was -14.8%. The activity change, negative = inhibition in test [3] was -1.85%.
For `CC(N)c1cccc(Cl)c1Cl` (centres undefined), in test [1], the outcome was “inactive”. The Potency entry with Papain (Carica papaya) was “inactive”. The activity in test [2] was 3.38%. In addition, the activity change, negative = inhibition in test [3] is 5.58%.
Regarding `Cc1cc([C@@H]2CCCN2C)on1`, the outcome in test [1] was “inactive”. Also, the Potency entry in the test with Papain (Carica papaya) is “inactive”.
For the compound `NCCc1c[nH]c2ccc(C(N)=O)cc12`, the outcome in test [1] was “inactive”. In addition, in the test with Papain (Carica papaya), the Potency result is “inactive”.
For `NC(=O)CI`, in test [1], the outcome was “inactive”. In addition, the Potency result with Papain (Carica papaya) is “inactive”. Besides, the Potency in test [4] was 12.3 µM (active). Moreover, in test [2], the activity is -3.06%. Besides, the activity change, negative = inhibition in test [3] was found to be 0.112%.
As for `CCCN1CCc2cc(O)cc3c2[C@H]1Cc1ccc(O)c(O)c1-3`, in test [1], the outcome was “inactive”. Also, the Potency result with Papain (Carica papaya) is “inactive”. Also, in test [2], the activity came to 2.74%. In test [3], the activity change, negative = inhibition is -2.35%.
Consider `CCCN(CCC)C1Cc2cc(OC)c(OC)cc2C1`, for which, in test [1], the outcome is “inactive”. For the same compound, the Potency entry with Papain (Carica papaya) is “inactive”.
For `NC(N)=Nc1ccc2[nH]c3c(c2c1)C[C@@]1(O)[C@H]2Cc4ccc(O)c5c4[C@@]1(CCN2CC1CC1)[C@H]3O5`, the outcome in test [1] is “inactive”. In addition, the Potency result (with Papain (Carica papaya); in test [4]) was “inactive” throughout.
For `N=C(N)c1ccc(CS(=O)(=O)F)cc1`, the outcome in test [1] was “inactive”. In addition, in the test with Papain (Carica papaya), the Potency result is “inactive”.
With `CP(=O)(O)C1=CCNCC1`, the outcome in test [1] was “inactive”. Besides, in the test with Papain (Carica papaya), the Potency result is “inactive”.
On to `CCCN1CC[C@@H]2c3cc(O)ccc3CC[C@@H]21`, for which the outcome in test [1] is “inactive”. Moreover, the Potency entry with Papain (Carica papaya) is “inactive”. The activity in test [2] was determined as 1.91%. In test [3], the activity change, negative = inhibition was 0.453%.
Take `C[N+](C)(C)CC#CCN1CCCC1=O`: the outcome in test [1] was “inactive”. Besides, in the test with Papain (Carica papaya), the Potency entry was “inactive”.
Consider `CC(=O)NBr`, for which, in test [1], the outcome was “inactive”. For the same compound, in the test with Papain (Carica papaya), the Potency result is “inactive”.
Regarding `CC(C)NP(=O)(NC(C)C)OP(=O)(NC(C)C)NC(C)C`, in test [1], the outcome was “inactive”. Also, in the test with Papain (Carica papaya), the Potency entry is “inactive”.
With `C[N+](C)(C)CC#CCOC(=O)Nc1cccc(Cl)c1`, the outcome in test [1] is “inactive”. The Potency result with Papain (Carica papaya) was “inactive”.
Take `CCCN(CCC)C1CCc2cccc(O)c2C1` (centres undefined): the outcome in test [1] was “inactive”. Besides, the Potency result with Papain (Carica papaya) is “inactive”.
On to `Cc1sc2ccccc2c1CC1=NCCN1`, for which the outcome in test [1] was “inactive”. Further, the Potency in the test with Papain (Carica papaya) was 28.2 µM (active). In addition, the activity in test [2] was determined as 6.03%. Moreover, the activity change, negative = inhibition in test [3] came to 4.23%.
Turning to `C[N+](C)(C)CCOC(=O)CBr`, the outcome in test [1] was “inactive”. Besides, the Potency entry with Papain (Carica papaya) was “inactive”.
With `OC1CCCCC1N1CCC(c2ccccc2)CC1` (centres undefined), the outcome in test [1] is “inactive”. For the same compound, the Potency result with Papain (Carica papaya) was “inactive”.
